HSP90 inh: HSP90 refolding inhibition in rabbit reticulocyte lysate | luciferase refolding luminescence, 3 h | inhibition, % at 5.6 µM | 290,000 tested, 0.91% active | AID 1789;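 active = inhibition above the screen-wide mean plus 3 SD, computed separately per campaign, cut at about 16% in these data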;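 also: 0% = DMSO wells and 100% = 60 µM geldanamycin wells; inhibitors lower the luminescence because luciferase stays unfolded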
HSF1 inhib: HSF1 inhibition; NIH3T3-HGL HSE-luciferase, MG132-induced, luminescence 8 h; hits give low values; AID 2098; 300,000 tested, 0.77% active; activity change, negative = inhibition, % at 7.5 µM (by protocol);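 active = more than half of replicate wells show activity change below -50%, luminescence cut by over half; inconclusive = some wells, but at most half, below -50%; inactive = no replicate well below -50%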;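 also: luciferase reports HSF-1 transcriptional activity via heat shock element; 0% = median of DMSO wells and -100% = zero luminescence signal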
HSF1 activator: increases HSF-1 driven luciferase reporter signal; NIH3T3-HGL HSF-1 luciferase reporter, MG132, 8 h; 100% = twice DMSO control signal; activation, % at 9 µM; 300,000 tested, 1.7% active; AID 504408;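 active = mean replicate activation of at least 50% with a set share of replicates each reaching 50%; inconclusive = only one of those two conditions met; inactive = mean below 50% and too few replicates reaching it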;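 also: 0% = median of the neutral control wells and 100% = twice that signal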
HIF act: HIF pathway transcriptional activation; U2OS HRE-luciferase reporter, luminescence; normalized: DMSO 0%, desferrioxamine 100%; activation, % at 7.5 µM (by protocol); 300,000 tested, 0.32% active; AID 1910;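 active = mean activation of at least 10% of the iron chelator positive control signal, with at least half of replicates also reaching 10%; inconclusive = mean and replicate majority disagree about reaching 10%; inactive = mean and most replicates under 10%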
ARNT-TACC3 inh: disrupts binding between human ARNT and TACC3 | inhibition, % at 9.99 µM | AlphaScreen His-ARNT PAS-B/GST-TACC3 binding, luminescence; TACC3 fragment carries E629A point mutation | 390,000 tested, 0.66% active | Q9Y6A5;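 active = mean inhibition of replicates at least 50% and at least half of replicates each reaching 50%; inconclusive = half or more replicates reach 50% but mean below 50%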;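 also: 0% = complete ARNT plus TACC3 wells and 100% = ARNT alone without TACC3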
An asterisk follows results filed as active; ? = inconclusive; nt = no result shown. Compounds with a hit are over-represented: about 3.1% of the library has one in this group of screens.

SMILES	HSP90 inh	HSF1 inhib	HSF1 activator	HIF act	ARNT-TACC3 inh
CSc1sc(C(=O)Nc2ccc(F)cc2F)c2c1C=CCC2	-7	45	72*	8	-11
COc1cc(C(=O)N2CCN(CCCc3ccccc3)CC2)cc(OC)c1OC	nt	-4	6	1	-2
Cc1ccc(SCC(=O)N2CCc3ccccc32)cc1	-6	76	80*	2	4
CCOC(=O)/C(=N/Nc1ccc(Cl)cc1)Sc1nnnn1-c1ccc(C)cc1	-2	55	74*	0	-4
CCN1[C@@H]2c3ccc(/C=C/c4ccccc4)c(=O)n3C[C@H]1[C@H](CO)[C@H]2C(=O)N1CCOCC1	nt	nt	nt	nt	-3
O=C(Nc1ccc2c(c1)OCO2)N[C@H]1CC[C@H](CC(=O)N2CCN(c3ccccc3)CC2)O[C@H]1CO	nt	nt	nt	nt	3
CC(=O)Nc1cccc(C(=O)OCC(=O)c2ccccc2Cl)c1	-3	39	85*	4	-7
CN(Cc1cnccn1)C(=O)C1CCC(=O)N(CCc2ccccc2)C1 (configuration not stated)	3	3	8	0	0
C[C@@H]1CN([C@@H](C)CO)C(=O)c2cc(-c3cccnc3)cnc2O[C@@H]1CN(C)C(=O)Nc1ccc2c(c1)OCO2	nt	nt	nt	nt	7
Cc1noc(C)c1S(=O)(=O)Nc1ccc2c(c1)C(=O)N([C@@H](C)CO)C[C@H](C)[C@H](CN(C)S(=O)(=O)c1ccccc1)OCCCC[C@@H](C)O2	nt	nt	nt	nt	-8
CC(C)c1nc(SCc2c(F)cccc2Cl)c2c(=O)n(C)c(=O)n(C)c2n1	0	-67*	-73	0	-3
CN1C(=O)c2cc(NC(=O)Nc3cccc(Cl)c3)ccc2OC[C@H]2O[C@H](CC(=O)NCCc3ccncc3)CC[C@@H]21	nt	nt	nt	nt	4
CCN1/C(=C/c2ccc3cc(C)ccc3[n+]2CC)Sc2ccccc21	8	-20	-20	26*	14
COCCNC(=O)c1noc2c1CCc1cc(OC)ccc1-2	3	47	77*	3	-7
CCC(=O)N1c2ccc(S(=O)(=O)CCC(=O)Nc3ccc(OC)cc3OC)cc2CC1C (configuration not stated)	3	20	53*	0	-3
CCN(CC)S(=O)(=O)c1ccc2c(c1)c(=O)c(C(=O)NCc1ccco1)cn2C	-1	-90*	-93	0	2
C[C@@H]1CN([C@H](C)CO)C(=O)c2cccc(NC(=O)NC3CCCCC3)c2O[C@@H]1CN(C)C(=O)Nc1cccc2ccccc12	nt	nt	nt	nt	7
O=C(CN1CCCc2ccccc21)N/N=C/c1c(O)ccc2ccccc12	10	-13	4	16*	-1
O=C(NCCCN1CCOCC1)C(=O)N/N=C/c1ccccc1O	-2	-3	-20	1	69*
Cc1ccc(N=C2SC(C(=O)O)CC(=O)N2C)cc1C (configuration not stated)	3	-2	-18	0	-13
Oc1c(Br)cc(Br)cc1C=Nc1cccc2ncccc12	nt	37	62*	1	25
O=C(N/N=C/c1ccc(O)cc1O)c1ccc(CN2C(=O)c3cccc4cccc2c34)cc1	0	10	14	13*	-17
CC(=O)c1c(C)nc2ccccc2c1N	-1	0	-5	0	-3
Cc1noc(C)c1S(=O)(=O)Nc1ccc2c(c1)C(=O)N([C@@H](C)CO)C[C@@H](C)[C@@H](CN(C)Cc1ccc(Cl)c(Cl)c1)OCCCC[C@@H](C)O2	nt	nt	nt	nt	-1
C[C@@H]1CN([C@@H](C)CO)C(=O)Cc2cc(NS(=O)(=O)c3ccc(F)cc3)ccc2O[C@@H]1CN(C)S(=O)(=O)c1cn(C)cn1	nt	nt	nt	nt	-10
SMILES	HSP90 inh	HSF1 inhib	HSF1 activator	HIF act	ARNT-TACC3 inh
c1ccc2c(NCCc3c[nH]c4ccccc34)c3ccccc3nc2c1	-2	1	1	13*	27
Cc1noc(C)c1NC(=O)N(C)C[C@H]1OCCCC[C@H](C)Oc2ccc(NS(=O)(=O)c3cn(C)cn3)cc2C(=O)N([C@H](C)CO)C[C@@H]1C	nt	nt	nt	nt	-2
Cc1cc(SC#N)cc(C)c1NC(=O)CCl	3	126	136*	1	-4
COCC(=O)Nc1ccc2c(c1)[C@H]1C[C@H](CC(=O)NCc3cccc(F)c3)O[C@@H](CO)[C@H]1O2	nt	nt	nt	nt	-7
COC(=O)[C@@H]1[C@@H](CO)[C@@H]2Cn3c(cccc3=O)[C@@H]2N1C(=O)C1CC1	nt	nt	nt	nt	0
CC1=C(Sc2ccccn2)C(=O)NC(C)(C)C1	-1	-9	-9	0	7
CCN(CC)S(=O)(=O)c1cc(NC(=O)Cn2ncc(Cl)c(Cl)c2=O)ccc1C	5	81	120*	-4	-4
Nn1cnnc1N/N=C/c1ccc(F)cc1	-4	37	55*	4	1
CCCCc1ccc(NC(=O)c2cnccn2)cc1	17*	4	20	-1	nt
C[C@H]1CN([C@@H](C)CO)S(=O)(=O)c2ccc(-c3cccc(F)c3)cc2O[C@@H]1CN(C)C(=O)C1CC1	nt	nt	nt	nt	-2
CCC1CCCCN1Cc1c(O)ccc2c(=O)c(-c3ccccc3OC)coc12 (configuration not stated)	nt	-6	2	45*	-2
Cc1noc(C)c1S(=O)(=O)Nc1ccc2c(c1)C(=O)N([C@@H](C)CO)C[C@@H](C)[C@@H](CN(C)C(=O)Nc1ccccc1)OCCCC[C@@H](C)O2	nt	nt	nt	nt	-5
Cc1c(N/N=C(\C#N)C(=O)c2ccccc2)c(=O)n(-c2ccccc2)n1C	-1	7	6	0	67*
Cc1ccc(NN2C(=O)C=CC2=O)cc1	4	8	4	nt	-4
CCCNC(=O)N1CCCC(C(=O)c2cccc(Cl)c2)C1 (configuration not stated)	2	-54*	-65	0	2
COc1ccc(S(=O)(=O)N(C)C[C@@H]2OCCCC[C@@H](C)Oc3ccc(NC(=O)Nc4ccc(C(F)(F)F)cc4)cc3C(=O)N([C@@H](C)CO)C[C@@H]2C)cc1	nt	nt	nt	nt	-18
Cc1nnc2sc(SCC(=O)Nc3cccc(Cl)c3)nn2c1=O	1	-2	28	0	65*
COC(=O)c1sccc1NC(=O)/C=C\c1ccc(Cl)cc1Cl	7	nt	nt	nt	16
O=C(/C=C/c1ccc(Cl)cc1)NC(=S)Nc1ccc(NC(=O)c2ccco2)cc1	0	32	64*	1	-1
O=C(C[C@@H]1CC[C@H]2[C@@H](COC[C@H](O)CN2Cc2ccc(Oc3ccccc3)cc2)O1)N1CCc2ccccc2C1	nt	nt	nt	nt	25
C[C@@H]1CN([C@@H](C)CO)C(=O)c2cc(C#Cc3ccccc3F)cnc2O[C@@H]1CN(C)C(=O)c1ccc2c(c1)OCO2	nt	nt	nt	nt	3
CSc1cccc(NC(=S)N2CCC(N(C)C3CCCC3)CC2)c1	-2	-73*	-79	0	1
CC1=NNC(=O)C1Cc1ccccc1 (configuration not stated)	nt	1	11	0	nt
COCCNC(=O)CCc1nnc(C2(c3ccc(Cl)cc3)CCC2)o1	-2	-56*	-65	0	-3
Oc1c(C2=NCCNC(C(F)(F)F)=C2)ccc2ccccc12	-4	61	81*	2	7
